Bioassay records: PubChem BioAssay, The Scripps Research Institute Molecular Screening Center
In the library only some 3.5% were active in any assay of this set; here they are far more common.
FBW7 activator = activators of human E3 ligase FBW7 | AlphaScreen FBW7–phospho-cyclin E peptide binding, activator screen | 0.13% of 650,000 active | Q969H0 | AID 1259310 | normalized activity (activation), % at 26.1 µM; in the data active = normalized activity above about 1.9%;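 also: purified mutant Fbw7 with reduced substrate affinity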
GPR151 ag = human GPR151 activation | Q8TDV0 | PathHunter beta-arrestin GPR151 cells, luminescence | activation, % at 11.2 µM | 1% of 650,000 active | AID 1508602; in the data active = activation above about 4.9%
Target sequence (Q8TDV0 whole entry, looked up): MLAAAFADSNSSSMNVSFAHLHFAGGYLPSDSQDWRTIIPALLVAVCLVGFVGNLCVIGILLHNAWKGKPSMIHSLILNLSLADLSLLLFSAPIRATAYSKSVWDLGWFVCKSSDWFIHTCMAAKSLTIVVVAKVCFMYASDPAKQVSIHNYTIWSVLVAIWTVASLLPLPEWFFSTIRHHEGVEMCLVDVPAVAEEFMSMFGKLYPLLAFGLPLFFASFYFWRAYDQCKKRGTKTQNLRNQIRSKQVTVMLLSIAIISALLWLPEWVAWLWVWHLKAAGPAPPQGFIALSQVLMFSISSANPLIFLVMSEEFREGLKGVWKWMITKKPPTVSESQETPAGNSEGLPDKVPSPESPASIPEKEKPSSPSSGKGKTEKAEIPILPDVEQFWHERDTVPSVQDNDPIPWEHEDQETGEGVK
TEAD-YAP block = TEAD-YAP interaction inhibition. HEK-TIYL cells, TEAD-Gal4/YAP UAS-luciferase luminescence. inhibition, % at 9.12 µM. 1.4% of 640,000 active. AID 1259422; in the data active = inhibition above about 32%
MITF inh = human MITF inhibition, primary screen; AlphaScreen MITF homodimerization, bead proximity signal; inhibition, % at 2.6 µM; 0.91% of 650,000 active; AID 1259374; in the data active = inhibition above about 50%
Of the large screens only hits and unclear results are named; the others gave an inactive call.

O=C(O)c1ccc2c(c1)C1C=CCC1C(c1cccc3ccccc13)N2 (stereo not drawn)	TEAD-YAP block 49.1
O=C1/C(=C\C=C/c2ccc([N+](=O)[O-])o2)C(C(F)(F)F)=NN1c1ccccc1[N+](=O)[O-]	MITF inh 90
CN1CCN(c2ccnc3c(-c4ccccc4F)cnn23)CC1	TEAD-YAP block 67
COc1ccc(NC(=O)COC(=O)CC2CCCCC2)c([N+](=O)[O-])c1	none
Cc1ccsc1/C=N\NC(=O)c1cccnc1	none
O=P1(NCCO)C=C(c2ccccc2)SC(c2ccccc2)=C1	none
Cc1ccc(COc2c(Br)cc(/C=C(\C#N)c3nn(-c4ccccc4)c(N)c3C#N)cc2Br)cc1	none
CC(C)(C)c1ccc(OCCSc2nc3ccccc3n2CC(N)=O)cc1	TEAD-YAP block 48.0
COc1ccc(S(=O)(=O)N2CCN(CCO)CC2)cc1	none
COCCNc1cc(-c2ccccn2)nc(-c2ccccc2)n1	none
COc1ccccc1CNC(=O)Cc1ccc(F)cc1	none
COc1ccc(C(=O)N/N=C/c2cc(Cl)cc(Br)c2O)cc1	TEAD-YAP block 33
COc1cccc(C(=O)Nn2c(=S)[nH]c3ccccc3c2=O)c1	TEAD-YAP block 40
CC1CC(C)CN(C(=O)CSc2nc3ccccc3c(=O)n2C2CC2)C1 (stereo not drawn)	none
CC(C)CNc1nccn2c(-c3cccc(O)c3)cnc12	none
COc1ccc(N2C(=O)CSC2c2cccc([N+](=O)[O-])c2)c(OC)c1 (stereo not drawn)	TEAD-YAP block 46
COc1cc(CNc2ccc3ncc(-c4cccc(N(C)C)c4)n3n2)cc(OC)c1OC	TEAD-YAP block 50
O=C(CN1CCCCC1)Nc1c2c(nc3ccccc13)N(c1ccccc1)CC2	none
CCCn1ncc([C@@H]2C[C@H]3CN(C4CCN(C)CC4)C(=O)[C@]34CCCN24)c1C	none
Nc1c(C(=O)N2CCOCC2)sc2nc3c(cc12)CCCCC3	TEAD-YAP block 86.8
CCN1CCN(CC(=O)c2cc(C)n(-c3ccccc3F)c2C)CC1	MITF inh 62
CCN(CC)c1ccc2cc(-c3nc4ccccc4n3C)c(=O)oc2c1	TEAD-YAP block 33
O=C(N/N=C/c1cc2c(cc1[N+](=O)[O-])OCO2)C1CC1(c1ccccc1)c1ccccc1 (stereo not drawn)	none
COc1ccc(C(=O)Nn2c(SCC(=O)c3ccc(F)cc3)nc3ccccc3c2=O)cc1	TEAD-YAP block 46
CCOc1ccc(NC(=O)CSc2nc3n[nH]c(C)c3c(=N)n2-c2cccc(OC)c2)cc1	TEAD-YAP block 33
COc1ccc(-c2ncnn2-c2sc3c(c2C#N)CCCCC3)cc1OC	none
CS(=O)(=O)Nc1cccc(-c2ccnc(Nc3cccc(S(N)(=O)=O)c3)n2)c1	TEAD-YAP block 91
COc1cc(/C=C(/C#N)C(=O)NCC2CCCO2)ccc1OCc1ccc(C(=O)O)cc1 (stereo not drawn)	none
COc1cc(C(=O)N/N=C/c2ccc(OC)c(OC)c2C(=O)O)cc(OC)c1OC	TEAD-YAP block 66.8
CC(=O)NC(c1cccc(Cl)c1)c1cc(Cl)c2cccnc2c1O (stereo not drawn)	TEAD-YAP block 36
Cc1ccc(/C=C2\N=C(c3cccc(Cl)c3)OC2=O)o1	none
COc1cc(Nc2nc(Nc3ccccc3)c3ncn(-c4ccsc4)c3n2)cc(OC)c1OC	none
O=C(Nc1ccc(N2CCOCC2)cc1)C1CCN(c2ccc(Nc3ccc4ncccc4c3)nn2)CC1	TEAD-YAP block 39.6
CCc1cccc(NC(=O)C2CCCCC2C(=O)O)c1 (stereo not drawn)	none
COc1ccc2nc(NC(=O)c3cccs3)sc2c1	TEAD-YAP block 44
Cc1cccc(NCC(O)Cn2c(C)c(C)c3ccccc32)c1C (stereo not drawn)	MITF inh 51
CC(=O)Nc1ccc(NC(=O)c2cc3c(=O)n4ccccc4nc3n2C)cc1	none
COc1cc2nc(Oc3ccccc3)nc(Nc3ccccc3)c2cc1OC	TEAD-YAP block 38
CCCCN(C)c1ncnc(N)c1[N+](=O)[O-]	TEAD-YAP block 41.5
COc1ccc(C2CC(=O)C3=C(C2)NC(C)=C(C(=O)OC2CCCC2)C3c2cccc([N+](=O)[O-])c2)cc1OC (stereo not drawn)	TEAD-YAP block 42
COc1ccc(-c2nc(NCCc3ccc(O)cc3)c3ncn(-c4ccccc4)c3n2)cn1	TEAD-YAP block 47
CN1CCCC(Oc2ccnc(C(=O)Nc3ccc4[nH]ncc4c3)c2)C1 (stereo not drawn)	TEAD-YAP block 45
Cc1cc(C(=O)CCl)c(C)n1CC1CCCO1 (stereo not drawn)	none
O=C1CCCC2=C1C(c1ccc(Br)cc1)Nc1ccc(C(=O)c3ccccc3)cc1N2 (stereo not drawn)	TEAD-YAP block 51
CC(C)(C)C(=O)Nc1ccc(C(=O)Nc2cccc(O)c2)cc1	TEAD-YAP block 64
CCOc1ccc(-c2cc(C(=O)N/N=C(\C)c3cccc(OC)c3)[nH]n2)cc1	TEAD-YAP block 52
COCCN(CC(=O)NC1CCCCC1)C(=O)/C=C/C(=O)c1ccc(OC)cc1O	TEAD-YAP block 49
COc1ccc(C(=O)NCc2nnc(SCC(=O)N3N=C(c4cccs4)CC3c3ccc(F)cc3)n2C)cc1 (stereo not drawn)	none
CCOc1ccc(Nc2nc(-c3sc(NC(=O)CC)nc3C)cs2)cc1	TEAD-YAP block 48
Cc1ccc(/C(O)=C2/C(=O)C(=O)N(CCCN(C)C)C2c2ccccc2F)cc1 (stereo not drawn)	none
O=C(/C=C/c1ccco1)NC(=S)NCc1cccnc1	TEAD-YAP block 47
CCN(CC)c1ccc(/C=N/NC(=O)c2ccc3ccccc3c2O)c(O)c1	none
COc1ccc(-c2cnn3c(N4CCC[C@H]4CO)ccnc23)cc1	TEAD-YAP block 57
COc1ccc(/C=N/NC(=O)c2cc(C)[nH]n2)c(OC)c1	FBW7 activator 2.3
Cc1cccc(NC(=O)c2cc([N+](=O)[O-])ccc2Cl)c1O	TEAD-YAP block 33
O=C1C=CC(=O)N1c1cc(Cl)c(Cl)cc1Cl	none
CC1Cc2ccccc2N1S(=O)(=O)c1ccc2[nH]c(=O)[nH]c2c1 (stereo not drawn)	TEAD-YAP block 37
COc1cc(NC(=O)c2cccc(N3CCN(c4ccccn4)CC3)n2)cc(OC)c1OC	TEAD-YAP block 42
COc1cc(-c2nc(Nc3cc(Sc4ccc(F)cc4)cc([N+](=O)[O-])c3)c3ccccc3n2)cc(OC)c1OC	none
Cc1ccc(S(=O)(=O)N(NC2=NS(=O)(=O)c3ccccc32)C(=O)Cc2ccccc2)cc1	none
O=C1CCCC2=C1C(c1cccc(O)c1)Nc1ccc(C(=O)c3ccccc3)cc1N2 (stereo not drawn)	none
Cc1nc(C)n(-c2ccc(Nc3nc(-c4cnn(C)c4)cc(N(C)C)n3)cc2)n1	TEAD-YAP block 33
Cn1c(=O)oc2cc(S(=O)(=O)NC3CCN(Cc4ccccc4)CC3)ccc21	none
N#CC1(C#N)[C@H](c2ccc(-c3ccccc3)cc2)[C@@H](C(=O)C(F)(F)F)N2c3ccc(Cl)cc3C=C[C@@H]21	none
O=S(=O)(NCc1cn2ccccc2n1)c1ccc(Oc2ccccc2)cc1	none
O=C(N/N=C/c1cc(Br)cc(Br)c1O)c1cccnc1	TEAD-YAP block 33
O=C1NC(=S)N(c2ccccc2F)C(=O)/C1=C/c1ccsc1	none
O=C(CN(C(=O)CNC(=O)c1ccco1)c1ccc(F)c(Cl)c1)NC1CCCC1	none
CC(=O)Nc1nnc(SCC(=O)Nc2cccc(Cl)c2)s1	none
CCOC(=O)c1c(C)[nH]c(C(=O)N/N=C\c2ccccc2Cl)c1C	TEAD-YAP block 40.1
Cc1cc2c(cc1C)-c1c(sn(-c3cccc(C(F)(F)F)c3)c1=S)C(C)(C)N2	none
CN(C)c1ccc(C2N(O)C3CCCCC3N2O)cc1 (stereo not drawn)	TEAD-YAP block 33.6
COc1ccc(CN2CCN(Cc3cc(OC)ccc3O)CC2)cc1	MITF inh 83
O=C(CSc1nc2ccsc2c(=O)n1Cc1ccccc1)c1ccccc1	none
